Pf Dd2 inh – inhibitors of Plasmodium falciparum Dd2 growth; Potency, µM (top dose mostly 28.9 µM), hits mostly inhibitors; P. falciparum Dd2 growth, SYBR Green, 72 h; 120,000 tested, 4.3% active; active = well fitted inhibition curve with a large enough effect; also: nearly all actives have a fitted effect of over 65% in size
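Readout: SYBR Green fluorescence, 485 nm excitation, 535 nm emission, after ~16 h lysis at 37C. Before that, Dd2-infected red cells (2.5% hematocrit) grew 72 h with compound, 29 uM top final concentration.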
Numbers stand for hits; n = inactive; [ ] = dose if it differs, or a comment. This excerpt belongs to a sample that is enriched for hits.

SMILES	Pf Dd2 inh
Cc1ccc(-n2nc(C)c([C@@H]3C=C[C@@H](NC(=O)c4cccs4)C3)c2C)cc1Cl	11µM
COc1ccc(/C=C/C(=O)Nc2ccc3nc4c(c(Nc5ccc(OC)c(OC)c5)c3c2)CCCC4)cc1	2.2µM
COc1ccc(CN2CCN(CC(N)=O)CC2CCO)c(F)c1 (stereo not given)	n
COc1cncc(Nc2ncc(-c3cccc(F)c3)c3c2OCC3)c1	11.2µM
Cc1ccc(C(=O)N2CC[C@@](C)(O)[C@@H](Cc3ccccc3)C2)cc1C	8.91µM
CS(=O)(=O)N1CCC(C2CCN(C(=O)CC3=CCCCC3)C2)CC1 (stereo not given)	n
O=C1NC(=NC2CCCCC2)C2(CCN(Cc3ccccc3)CC2)N1c1cc(F)cc(F)c1	n
O=C(c1ccccc1F)N1CCC2(CC1)COc1ccccc1NC2=O	n
Cc1nc(-c2ccc(OC3CCN(C(=O)c4[nH]nc5c4COc4ccccc4-5)C3)cc2)no1 (stereo not given)	n[5.79 µM]
COc1ccc(NC(C)=O)cc1NC(=O)C[C@H]1NC(=O)c2ccccc2NC1=O	n
COc1ccccc1NC(=O)Cn1c(N2CCC(C)CC2)nc(C)cc1=O	n
CNC(=O)N1CCCC(Cc2ncc(C)n2C(C)C)C1 (stereo not given)	n
CCCC(=O)NCCc1nc2ccccc2n1Cc1c(F)cccc1Cl	n
Cc1ocnc1C(=O)N1CCC2(CC1)c1nc[nH]c1CCN2S(C)(=O)=O	n
CCCCn1cc(S(=O)(=O)c2ccc(OC)cc2)c(=O)c2cc(F)c(N3CCCC3)cc21	n
O=C(NCc1cnccn1)C1CCCN(c2cnn(Cc3ccccc3)c(=O)c2)C1 (stereo not given)	n
O[C@@H]1CC(CNCc2ccc(F)cc2)(COc2ccc(C(F)(F)F)cn2)C[C@@H]1O (stereo not given in full)	4µM
COc1cc(=O)n2c(c1C(=O)Nc1ccc(Br)cc1F)CCCC2	n
CN(C)CCNC(=O)c1ccc(-c2nn(C)c(=O)c3ccccc23)cc1	n
Cc1ccc2nc(-c3ccco3)c(Nc3ccc4c(c3)OCCO4)n2c1	n
Cc1sc2ccn(C)c(=O)c2c1C(=O)NCc1ccccc1Cl	n
COc1ccc(-c2nc3ccc(C)cn3c2Nc2ccc3c(c2)OCO3)cc1	n
O=C(NCCC1=CCCN(CCCn2cccc2)C1)c1ccco1	n
CC(=O)N1CC2(CCCN2Cc2ccccn2)Cc2ccccc21 (stereo not given)	n
CN1C(=O)COC[C@@H]1[C@H](O)c1ccc(NC(=O)c2ccc(C#N)cc2)cc1	n
SMILES	Pf Dd2 inh
Cc1ccc(C)c(Cn2nnc(C(=O)NCc3ccc(Cl)cc3Cl)c2N)c1	4.5µM
COc1cc(OC)c(-c2c(-c3ccccc3)ncn2CCF)cc1OC	10µM
COc1ccc(-c2noc(-c3nnn(-c4ccc(C(C)C)cc4)c3C)n2)cc1OC	8.9µM
CCNC(=O)CCC[C@@H]1[C@H]2CCCN3CCC[C@@H](CN1C(C)=O)[C@@H]23	n
COc1ccccc1NC(=O)C1=C(C)Nc2c(C(=O)Nc3ccc(F)cc3)cnn2C1c1ccc(Cl)cc1 (stereo not given)	8.9µM
CCOc1ccccc1CN1CCCCCCNC(=O)CC1c1ccccc1 (stereo not given)	11.2µM
O=C(c1ccc(C(F)(F)F)cc1)N1CCOC[C@H](Oc2cccnc2)C1	n
CN(Cc1ccc(-c2ccccc2)cc1)Cc1cccc(C(F)(F)F)c1	n
CCOc1ccc(NC(=O)c2nnn3c2COC(c2ccc(Cl)cc2)C3)cc1 (stereo not given)	n
CC(CNc1nccc(C2(c3ccccc3Cl)CCNCC2)n1)CN(C)C (stereo not given)	n
CNC(=O)c1ccc2c(c1)OCCN(c1ccccc1)C2	n
CCOc1ccc(C(=O)NCCn2ccn3nc(-c4ccc(OC)cc4)cc3c2=O)cc1	n
CC(=O)N1CCC2(C1)C(=O)N(CCc1ccccc1)c1ccccc12 (stereo not given)	n
Cc1ncsc1CN1CCCC(C(=O)NCc2ccccc2)CCNC(=O)CC1 (stereo not given)	n
Cc1ccc(CNC(=O)c2oc3ccc(S(=O)(=O)N4CCCC(C)C4)cc3c2C)cc1 (stereo not given)	10µM
Cc1ccc(OCCSc2nc3ccc(NC(=O)c4cccs4)cc3s2)cc1	1µM
CCCNC(=O)N1CCC(c2noc(COc3ccc(C)cc3)n2)CC1	8.9µM
COc1ccc(NC(=O)c2cc3n(n2)CC(c2ccc(Cl)cc2)OC3)cc1OC (stereo not given)	n
CC(=O)Nc1ccc(CN2CCC(c3nc4ccc(C)cc4c(=O)[nH]3)CC2)cc1	n
Cc1ccc(C2NC(=O)N(CC(=O)Nc3ccc(F)c(F)c3)C3=C2C(=O)OC3)cc1 (stereo not given)	n
CN1CCCCCC(O)c2cc(C(=O)N3CCc4ccccc43)ccc21 (stereo not given)	n
CNc1ccnc(N2CCC3(CCCN(C4CCOCC4)C3=O)C2)n1 (stereo not given)	n
COc1cccc(C(=O)N2CCC(Oc3ccccc3)C2)c1 (stereo not given)	n
Cc1ccc(-c2ccc3nnc(CNC(=O)C4CCCCC4)n3n2)cc1	n
COc1ccccc1Nc1nn2c(=O)c3ccc(C(=O)NC(C)c4ccccc4)cc3nc2s1 (stereo not given)	n
SMILES	Pf Dd2 inh
O=C(NC[C@H]1OC[C@@H](NC2CCC2)[C@@H]1O)C1CC1	n
CCN1c2cc(C(=O)NCc3cccc(Br)c3)ccc2C(=O)N2CCCCC21 (stereo not given)	n
CN(C)CCN(Cc1ccco1)C(=O)Cn1nc2n(c1=O)CCC(N)CC2 (stereo not given)	n
COc1ccc(NC(=O)C2CC(=O)N(c3n[nH]c4ccccc34)C2)c(OC)c1 (stereo not given)	n
COc1cccc(S(=O)(=O)N2CCC3(CC2)CC(N2CCOCC2)CCO3)c1 (stereo not given)	n
CCCC(=O)N1CCc2cc(OC)c(OC)cc2C1COc1ccccc1OC (stereo not given)	12.6µM
COc1ccc(-c2noc(-c3nnn(-c4ccc(C)cc4C)c3C)n2)cc1	n
O=C(Cc1ccccc1Cl)N1CCN(c2cc(-c3ccccc3)[nH]n2)CC1	n
Cc1ccc(-n2ncc(C(=O)N3CCN(c4ccccn4)CC3)c2C2CCN(C(=O)OC(C)(C)C)CC2)cc1	n
O=C(c1ccccc1)N1CCC2(CC1)CCN(CCc1ccccc1)c1ccccc1O2	n
Cc1cccc2ncc(C(=O)N3CC[C@H](CO)[C@@H](O)C3)c(=O)n12	n
Cc1cc(OC(C)C(=O)N2CCc3c(nc[nH]c3=O)C2)cc(C)c1Cl (stereo not given)	n
COc1ccc(C(=O)N2CCC(n3cc(-c4nc(C(C)C)no4)nn3)C2)cc1F (stereo not given)	n
O=C(NCCc1ccccc1)c1ccc2nc(CCc3ccccc3)oc2c1	n
O=C(CCn1c(=O)c2cccn2c2cccnc21)N1CCN(c2cccc(C(F)(F)F)c2)CC1	n
Clc1ccc(CN2CCc3nc(N4CCN(c5ccccn5)CC4)ncc3C2)cc1	n
CCOC(=O)c1c(C)oc2nc(C)nc(N(C)Cc3ccccc3)c12	13µM
Cc1ccc2cccc(OCCNC(=O)C3NCCc4[nH]cnc43)c2n1 (stereo not given)	n
O=S(=O)(c1ccc(F)cc1)N1CCC(OC2CCN(Cc3ccccc3)CC2)CC1	n
